Screens (PubChem BioAssay)
MPTP inh – permeability transition pore inhibition; AID 602449; hit rate 1.4% among 360,000; isolated mouse mitochondria, Ca2+ swelling absorbance, 30 min; inhibition, % at 10 µM;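 active = inhibition of 50% or more, scaled per plate between neutral and stimulator controls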
CRFR2-BP ag – CRF-BP/CRF-R2 complex agonism | hit rate 0.46% among 350,000 | HEK293 CRF-R2/CRF-BP, calcium dye fluorescence (FLIPR); percent of saturating CRF peptide response | activation, % at 13.2 µM;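 active = activation of at least 50%, plus an integration ratio under a set limit after plate pattern correction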
CRFR2-BP antag – antagonists of CRF-binding protein/CRF-R2 receptor complex. HEK293 CRF-R2/CRF-BP, CRF-induced calcium fluorescence. inhibition, % at 11.8 µM. hit rate 0.59% among 350,000;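 active = inhibition of the ligand-induced calcium signal above about 50% at the single tested concentration, limit read from the data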
TMEM16A act – activators or potentiators of mouse TMEM16A chloride channel | B-score at 10 µM | Q8BHY3 | hit rate 0.3% among 340,000 | HEK293 TMEM16A/YFP-H148Q/I152L, iodide quench fluorescence; hits give low values | AID 623877;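 active = fluorescence-ratio B-score plate-corrected deviation score at least 3 library SD below zero, with starting fluorescence score within 5 deviations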;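 also: channel opened by trigger with iodide after compound preincubation; score built on the fluorescence ratio of max minus min over baseline; more negative score means more quench and so TMEM16A activation or potentiation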
GRIN3A LBD mod – modulators (binders) of human NR3A ligand-binding domain; NR3A LBD differential scanning fluorimetry, Tm shift; 0% = protein alone, 100% = glycine-bound protein; Tm shift relative to glycine control, % at 25 µM; hit rate 2.5% among 340,000;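 active = melting temperature shift of at least 10% of the positive control shift, at one fixed dose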
TMEM16A inh – blocks the mouse calcium-activated chloride channel TMEM16A; Q8BHY3; HEK293 TMEM16A/YFP iodide influx fluorescence, ionomycin; AID 588511; hit rate 1.2% among 310,000; normalized B-score (activity score, 25-100; higher = stronger inhibition) at 10 µM;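 active = ratio plate-corrected score three or more library SD toward inhibition, starting fluorescence score within five deviations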;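 also: score derived from kinetic fluorescence span divided by baseline fluorescence per well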
A number is an active result; – = inactive; · = no result given. This is a sample that favours compounds with a hit; in the whole collection about 5.1% have one here.

SMILES	MPTP inh	CRFR2-BP ag	CRFR2-BP antag	TMEM16A act	GRIN3A LBD mod	TMEM16A inh
NC(=O)c1cc2ccccc2oc1=NCc1ccccc1	–	–	–	–	–	–
CC(C)(C)OC(=O)N(CCc1ccccc1)Cc1cccc(OCc2cccc(NC(=O)C3CC3)c2)c1	–	–	–	·	–	·
Cc1nc2ccccc2c2c(N)cccc12	–	–	–	–	–	·
CC(OC(=O)CCC(=O)c1cccs1)C(=O)NC1CCCCC1C (stereo not drawn)	–	–	–	–	–	·
O=C(OCC(=O)N1N=C(c2ccc(Cl)cc2)CC1c1ccco1)c1ccco1 (stereo not drawn)	–	240	–	–	–	–
O=C(NC(=O)c1c(Cl)cccc1Cl)Nc1ccc(Oc2cccnc2)nc1	–	–	–	–	–	–
Oc1[nH]c2ccc(Br)cc2c1N=NC(=S)Nc1ccc(F)cc1	–	–	–	–	17.9	–
COc1cc(/C=c2\s/c(=C(/C#N)C(=O)N3CCCC3)n(-c3ccccc3)c2=O)ccc1O	–	67	–	–	–	–
O=C(O)COc1ccc(/C=C/c2ccc3cccc([N+](=O)[O-])c3n2)cc1	–	–	–	–	18	–
CCN(C[C@H]1N[C@@](Cc2ccccc2)(C(=O)OC)[C@H]2C(=O)N(Cc3ccccc3)C(=O)[C@@H]12)C(=O)C1CCCCC1	–	109.8	–	·	–	·
CC(C)(C)OC(=O)N1CCc2onc(-c3ccccc3F)c2C1=O	–	–	–	·	·	·
COc1cc(OC)c(OC)cc1/C=N/Nc1nc2ccccc2[nH]1	–	–	–	–	–	–
CC(=O)COc1cc2c(-c3cc4ccccc4o3)cc(=O)oc2cc1C	–	–	–	–	–	–
COc1ccc(C)cc1Nc1n[n+](-c2ccccc2)c(-c2ccc(SC)cc2)s1	–	–	–	–	26.9	–
O=C(CCl)NC1(C(=O)O)CCCC1	–	–	–	·	·	·
O=C(c1cc(Cl)nc2ccccc12)N1CCN(S(=O)(=O)c2cccc(C(F)(F)F)c2)CC1	–	–	–	–	–	–
O=[N+]([O-])/C=C/c1cc2ccccc2[nH]1	–	–	–	–	18	–
Brc1ccc(CSc2nnc(Cc3c[nH]c4ccccc34)o2)cc1	–	–	50	–	–	–
Cc1ccc(-c2nc(C=Nc3ccc(O)cc3)c(O)o2)cc1	–	–	–	–	11	·
O=c1cc(-c2ccccc2)c2ccc(O)cc2o1	–	–	–	–	11	–
Cc1nnc(NC(=O)c2ccc(F)c(S(=O)(=O)N3CCCCC3)c2)s1	–	–	–	–	15.9	–
COc1cc(CCC(=O)NNC(=O)c2cccc(Cl)c2)cc(OC)c1OC	–	–	–	–	–	–
O=C1/C(=C\c2ccc(O)cc2)SC(=S)N1c1cccnc1	–	–	–	–	29.3	–
CCOc1ccccc1NC(=O)Nc1ccc(CC#N)cc1	–	–	–	–	–	–
Cc1nc(-c2ccccn2)sc1C(=O)Nc1ccc(Cl)c(Cl)c1	–	–	–	–	26	–
SMILES	MPTP inh	CRFR2-BP ag	CRFR2-BP antag	TMEM16A act	GRIN3A LBD mod	TMEM16A inh
Cc1cn(CC(=O)NCc2ccccc2)c(=O)[nH]c1=O	–	–	–	·	–	·
COc1ccc(C(=O)CSc2nnn(-c3cccc(NC(C)=O)c3)n2)cc1	–	68.7	–	–	–	–
COc1ccc(N2CCN(S(=O)(=O)c3ccc(C(=O)NCc4ccco4)cc3)CC2)cc1	–	–	–	–	28.1	–
COc1ccc(NC(=O)c2cc3ccc4c5ccccc5[nH]c4c3cc2O)cc1	–	–	–	–	229.5	–
CC(C)NC(=O)N(C)C[C@H]1OCc2cnnn2CCCC(=O)N([C@H](C)CO)C[C@H]1C	–	52.8	–	·	·	·
COCCn1c(C)cc(/C=C(\C#N)C(=O)OC(C)C(=O)Nc2ccc(NC(C)=O)cc2)c1C (stereo not drawn)	–	–	–	–	–	–
CC(=O)Nc1ccc2c(c1)OCO2	–	–	–	–	–	–
CCNc1nc(NC(C)C)nc(-c2ccncc2)n1	–	·	·	·	·	·
Cc1nc2ccccc2c(=O)n1NC(=O)c1cccc(Cl)c1	–	–	–	–	–	–
COCc1cc(/C=N\NC(=O)c2ccc(Cl)cc2)ccc1OC	–	–	–	–	11	–
CCOC(=O)C1CCCN(C(=O)COc2ccc(C(C)(C)C)cc2)CC1 (stereo not drawn)	–	·	·	·	·	·
CC1CCCC(NC(=O)COC(=O)c2ccccc2Sc2ccccc2C#N)C1C (stereo not drawn)	–	–	–	–	16	–
